Drawing on PubChem BioAssay AID2550 (Johns Hopkins Ion Channel Center, 2010), this text covers B-score for 77 molecules.

Out of some 310,000 compounds screened, about 380 (0.12%) were called active.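 Rule for the calls: active = B-score of the integrated fluorescence ratio above library mean plus 3 SD, and starting fluorescence ratio within library mean plus 5 SD; inactive = the rest.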 The sample as a whole holds a higher share of actives than the screen did.

Sequence of Short transient receptor potential channel 6 (Mus musculus) (Q61143 whole entry, looked up): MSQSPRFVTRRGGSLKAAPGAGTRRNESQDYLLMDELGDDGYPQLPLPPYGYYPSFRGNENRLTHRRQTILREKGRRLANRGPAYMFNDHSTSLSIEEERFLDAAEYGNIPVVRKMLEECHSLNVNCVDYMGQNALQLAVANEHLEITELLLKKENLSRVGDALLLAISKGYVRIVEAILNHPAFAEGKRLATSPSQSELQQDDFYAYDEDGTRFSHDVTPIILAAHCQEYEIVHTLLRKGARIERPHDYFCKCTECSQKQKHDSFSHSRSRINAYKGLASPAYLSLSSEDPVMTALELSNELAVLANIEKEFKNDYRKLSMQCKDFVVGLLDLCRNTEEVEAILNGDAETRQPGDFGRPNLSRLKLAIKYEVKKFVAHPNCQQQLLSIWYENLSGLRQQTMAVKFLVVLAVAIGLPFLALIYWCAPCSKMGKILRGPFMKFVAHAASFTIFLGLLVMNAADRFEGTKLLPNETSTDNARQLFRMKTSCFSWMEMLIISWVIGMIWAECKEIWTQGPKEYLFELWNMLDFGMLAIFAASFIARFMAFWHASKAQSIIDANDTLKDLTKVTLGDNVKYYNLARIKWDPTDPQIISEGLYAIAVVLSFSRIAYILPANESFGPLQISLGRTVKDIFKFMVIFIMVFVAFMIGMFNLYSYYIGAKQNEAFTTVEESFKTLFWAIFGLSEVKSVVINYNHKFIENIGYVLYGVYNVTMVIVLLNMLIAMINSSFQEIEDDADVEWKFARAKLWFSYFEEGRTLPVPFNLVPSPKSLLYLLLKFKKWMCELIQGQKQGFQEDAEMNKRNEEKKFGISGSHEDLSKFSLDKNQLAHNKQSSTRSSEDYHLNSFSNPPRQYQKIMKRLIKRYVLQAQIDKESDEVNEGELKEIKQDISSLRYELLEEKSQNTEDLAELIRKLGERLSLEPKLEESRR

The experiment has as its target Short transient receptor potential channel 6 (Mus musculus) (UniProt Q61143). Briefly: mouse TRPC6 channel activators, primary screen, cell-based, HEK293, membrane potential dye (AID 2550).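 Note: higher score means more depolarization so channel activation.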 The settings on record: HEK293-TRPC6 membrane potential dye fluorescence, at 10 µM; stronger effect = higher value.
Take `COC(=O)CNc1nc(Cl)nc(N2CCC(C)CC2)n1`: the B-score entry was “inactive”. As to `CC(C)Cc1oc(C(=O)O)cc1CN`, the B-score result was “inactive”. As for `COc1cc(OC)c(C2=NOC(C(=O)Nc3c(C)n(C)n(-c4ccccc4)c3=O)C2)cc1Cl` (configuration not stated), the B-score entry is “inactive”. For the molecule `CC(=O)N/C(=C/c1ccc(Cl)cc1)C(=O)NCCc1c[nH]c2ccccc12`, the B-score result was “inactive”. On to `COc1ccc(-c2nnc(NC(=O)CS(=O)(=O)c3ccc(Cl)cc3)o2)c(OC)c1`, for which the B-score was 13.4 (active). As for `CCCCNC(=O)N1CCN(S(C)(=O)=O)CC1`, the B-score entry is “inactive”.

`Cc1c(S(=O)(=O)NC(C)c2ccccc2)c(=O)n(C)c(=O)n1C` (configuration not stated): the B-score result is “inactive”.

As to `CCc1ccc(C(=O)NNC(=O)C2CCN(c3ncnc4sc(C)c(C)c34)CC2)cc1`, the B-score result was “inactive”. Turning to `COC(=O)[C@@H](Cc1ccccc1)NC(=O)NCCc1ccccc1`, the B-score entry is “inactive”. Turning to `COc1ccc(CN2CCC(c3nc4ccc(Cl)cc4[nH]3)CC2)cc1`, the B-score entry was “inactive”. With `CCOc1cc(-c2conc2N)cc(OCC)c1OCC`, the B-score entry is “inactive”. With `CC(=O)N(Cc1cccs1)C1CCOC(C)(C)C1` (configuration not stated), the B-score result is “inactive”.

Turning to `COc1ccc2[nH]c(=O)c(CNc3ccc(C)c(C)c3)cc2c1`, the B-score result is “inactive”. On to `CC(=O)c1c(C)[nH]c(C(=O)N2CCN(S(=O)(=O)c3ccc(F)c(F)c3)CC2)c1C`, for which the B-score entry is “inactive”. Turning to `CC(C)(C)n1nnnc1C(c1ccc2ncccc2c1)N1CCSCC1` (configuration not stated), the B-score was 12.7 (active). The entry for `O=C(CSc1nnc(Cn2cnc3ccccc32)o1)c1ccccc1` is “inactive”; for `O=C(O)CC(Cn1cnnn1)c1ccccc1` (configuration not stated) it is “inactive”. Regarding `Cc1ccc(NC(=O)CN2C(=O)NC(C)(c3ccc(Cl)cc3)C2=O)c(Br)c1` (configuration not stated), the B-score entry is “inactive”. Turning to `Oc1ccc(CNc2ccccc2O)cc1`, the B-score result is “inactive”. As for `C=CCc1ccc(OCCOc2cccc(/C=N/n3cnnc3)c2)c(OC)c1`, the B-score entry was “inactive”. Regarding `Cc1ccc(-c2csc(NCCc3nc4cc(Cl)c(Cl)cc4n3CCOCCO)n2)cc1`, the B-score entry is “inactive”.

On to `O=c1[nH]oc(O)c1-c1ncc(C(F)(F)F)cc1Cl`, for which the B-score entry was “inactive”.

As to `CCN(CC(=O)NCc1ccc(Cl)cc1)C(=O)CSc1ccccc1`, the B-score entry is “inactive”. In the case of `N#Cc1ccc(-c2ccc(Cl)cc2)nc1Oc1ccc(F)cc1`, the B-score result is “inactive”.

For the molecule `O=C(CN1C(=O)NC2(CCCCC2)C1=O)NCCc1c[nH]c2ccccc12`, the B-score result is “inactive”.

On to `CN1C(CC(=O)Nc2ccc(Br)cc2)c2ccccc2CC1(C)C` (configuration not stated), for which the B-score result was “inactive”.

On to `Cc1ccc(S(=O)(=O)/N=C(\CN2CCOCC2)N2CCOCC2)cc1`, for which the B-score result is “inactive”. Next, `CCOC(=O)c1sc2nc(CSc3ccccc3)[nH]c(=O)c2c1C`: “inactive”; `COc1ccccc1CN1CCN(C(c2ccccc2)c2ccccc2)CC1`: “inactive”; `CCOC(=O)/C(N=Nc1cc(C(=O)O)cc(C(=O)O)c1)=C(\O)CCl`: “inactive”. Turning to `CCc1ccc2oc(=O)cc(CN3CCCCC3C)c2c1` (configuration not stated), the B-score entry was “inactive”.

As for `CCn1ccnc1CNC(=O)CC1C(=O)NCCN1Cc1ccc(F)cc1Cl` (configuration not stated), the B-score entry is “inactive”.

Consider `CC(C)(C)NCc1cc(Br)ccc1OC1CCCC1`, for which the B-score entry is “inactive”. For `COCC1CCN(C(=O)C2CCC(=O)N(Cc3cccc(C(F)(F)F)c3)C2)CC1` (configuration not stated), the B-score result is “inactive”. With `CCc1ccc(C2C(C#N)=C(N)N(N3CCOCC3)C3=C2C(=O)CC(C)(C)C3)s1` (configuration not stated), the B-score result was “inactive”.

As for `CCCN(CCc1ccccc1)C1CCc2c(O)cccc2C1` (configuration not stated), the B-score was 16.8 (active). `CCOc1ccc(S(=O)(=O)N2CCCCCC2)c2ccccc12`: the B-score result is “inactive”. With `COc1ccc2oc(C(=O)NCC(Cc3ccccc3)N(C)C)c(C)c2c1` (configuration not stated), the B-score result was “inactive”. As to `O=C(COc1cc2oc(=O)c3c(c2cc1Cl)CCC3)NCCCN1CCOCC1`, the B-score result was “inactive”. `CC(C)C(c1nnnn1C(C)(C)C)N1CCN(Cc2cccnc2)CC1` (configuration not stated): the B-score entry was “inactive”.

Regarding `Cc1ccc(N(CCC(=O)O)S(=O)(=O)c2cccc(C(F)(F)F)c2)cc1`, the B-score entry was “inactive”.

For the molecule `COC(=O)c1ccc(NC(=O)CSc2nnc(C3CC3)n2C)cc1`, the B-score entry was “inactive”. `Cc1ccc(-c2ccc(/C=N/NC(=O)CN3CCOCC3)o2)cc1[N+](=O)[O-]`: the B-score entry was “inactive”. For `C[C@]1(C(=O)NCCc2c[nH]c3ccccc23)C=C[C@@H](Cc2ccccc2)N1C(=O)c1ccccc1`, the B-score entry is “inactive”. Turning to `Cc1ccc(S(=O)(=O)c2nnn3c2nc(N2CCN(c4ccccn4)CC2)c2ccccc23)cc1`, the B-score entry was “inactive”. On to `Cc1cccc(C)c1NC(=O)CSc1nc2c([nH]1)c(=O)n(C)c(=O)n2C`, for which the B-score entry was “inactive”. Turning to `Cc1nc2c(-c3ccc(F)cc3)c(C)nn2c(C)c1CCC(=O)NCc1ccco1`, the B-score entry was “inactive”. The entry for `Cc1ccc(NC(=O)c2sc3nc(N)c(C#N)cc3c2N)cc1` is “inactive”; for `Cc1cc(Nc2ccc(C(=O)N3CCCCC3)cc2)c2cccc(C)c2n1` it is “inactive”; for `CC1CCCCC1NC(=O)CSc1nnc(-c2ccncc2)n1CCCN(C)C` (configuration not stated) it is “inactive”.

As to `COc1ccc(NC(=S)N2CCC(NC(=O)c3cccc(F)c3)CC2)cc1`, the B-score entry was “inactive”.

`COc1ccc(C(C)C)cc1S(=O)(=O)Nc1ncn[nH]1`: the B-score result was “inactive”. `CCC(C(=O)OC)n1cnc2scc(-c3ccc(C)cc3)c2c1=O` (configuration not stated): the B-score entry is “inactive”. The entry for `CCCCc1c(O)nc2n(c1=O)CCS2` is “inactive”. Take `Cc1cc(C)nc(SC(C)C(=O)N/N=C/c2cccs2)n1` (configuration not stated): the B-score entry is “inactive”. As for `O=[N+]([O-])c1cc(Cl)cc(/C=N/NC(=S)Nc2cc(S(=O)(=O)N3CCOCC3)ccc2Cl)c1O`, the B-score entry is “inactive”. For `Cc1cc2c(cc1C)[n+](C)cn2CC(O)COCC1CC=CCC1` (configuration not stated), the B-score result is “inactive”. Turning to `COC(=O)c1ccc(NC(=O)CSc2nnc(-c3ccncc3)n2C)cc1`, the B-score is 12.9 (active). On to `CCn1cc(C(=O)NCCO)c(=O)c2cc(F)c(N3CCN(C)CC3)cc21`, for which the B-score entry is “inactive”.

For the molecule `CCCCN=C(N)/C(C(=O)OCC)=C(\O)c1ccc(OC)cc1`, the B-score result is “inactive”. For the molecule `CCO/C=C1\C(=O)N(c2ccc(OCC)cc2)C(=O)c2ccccc21`, the B-score result was “inactive”. `CC(C)(C)n1nnnc1C(c1ccc(Cl)cc1)N1CCSCC1` (configuration not stated): the B-score entry is “inactive”. As to `COc1cccc2c1CCC(NC(C)=O)C2=O` (configuration not stated), the B-score result is “inactive”. Take `CCOC(=O)CC1C(=O)NCCN1c1nc2c(C)cccn2c(=O)c1/C=C1\SC(=S)N(C(C)CC)C1=O` (configuration not stated): the B-score was 26.7 (active). As for `C#CC(C)(C)NC(=O)c1cnc(-c2ccccc2)nc1-c1ccccc1`, the B-score result is “inactive”. For `CCCN(CCC)c1nc2c(C)cccn2c(=O)c1/C=C1/SC(=S)N(Cc2ccco2)C1=O`, the B-score entry is “inactive”.

With `CC(=O)c1cc2c(cc1NC(=O)CN1CCCCCC1)OCO2`, the B-score entry was “inactive”.

As to `CN1CCN(/N=C/c2ccc(-c3ccc([N+](=O)[O-])cc3)o2)CC1`, the B-score was 16.2 (active). Next, `COCCNC(=O)/C(C#N)=C/c1nc(N(C)C)n(-c2ccc(F)cc2)c1Cl`: “inactive”; `CCn1cc(/C=C(\NC(=O)c2cc(OC)c(OC)c(OC)c2)C(=O)N2CCN(C)CC2)c2ccccc21`: “inactive”; `O=C1CC2(CC(c3ccc(Cl)cc3)=NO2)C(=O)N1c1ccccc1` (configuration not stated): “inactive”. Regarding `O=C(COc1ccc(S(=O)(=O)N2CCOCC2)cc1Cl)N1CCOCC1`, the B-score entry was “inactive”. As to `CCn1ccnc1CN1CCCC(C(=O)c2ccc3c4c(cccc24)CC3)C1` (configuration not stated), the B-score entry is “inactive”. The entry for `Cc1cccc(NC(=O)Nc2ccc3c(c2)OCO3)n1` is “inactive”; for `Cc1ccc(CNC(=O)Cn2c(=O)c3sccc3n(Cc3cccc([N+](=O)[O-])c3)c2=O)cc1` it is “inactive”; for `COc1cccc(C2c3[nH]c4ccccc4c3CCN2Cc2cccc(C)n2)c1` (configuration not stated) it is “inactive”.

Regarding `O=C(Nc1cc(-c2nn(CC(=O)N3CCCCC3)c(=O)c3ccccc23)ccc1N1CCOCC1)c1ccc(Cl)cc1`, the B-score result was “inactive”.
